Six sequences from publication PMC11006913 can be followed below.

Changes are numbered by the printed parent chain.

What all share (assay): PBM; 200 nM protein, PBS
Holding throughout (settings): dsDNA, one strand shown

Test [1] deals with T1, SIX6 (Homo sapiens, UniProt O95475 114-200, L167I).
T1 sequence: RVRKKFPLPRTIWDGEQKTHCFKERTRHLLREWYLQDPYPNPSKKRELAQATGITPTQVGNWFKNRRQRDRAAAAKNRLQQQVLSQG

In test [2] the target is T2, SIX6 (Homo sapiens, UniProt O95475 114-200, L143V).
T2 sequence: T1 sequence with L30V, I54L

For test [3], the target named is T3, SIX6 (Homo sapiens, UniProt O95475 114-200, H141N).
T3 sequence: T1 sequence with H28N, I54L

Test [4] has as its target T4, SIX6 (Homo sapiens, UniProt O95475 114-200, T165P).
T4 sequence: T1 sequence with T52P, I54L

In test [5] the target is T5, SIX6 (Homo sapiens, UniProt O95475 114-200, L167M).
T5 sequence: T1 sequence with I54M

Test [6] deals with T6, SIX6 (Homo sapiens, UniProt O95475 114-200, L143M).
T6 sequence: T1 sequence with L30M, I54L

Test [7] addresses T7, SIX6 (Homo sapiens, UniProt O95475 114-200, L143I).
T7 sequence: T1 sequence with L30I, I54L

Test [8] addresses T8, SIX6 (Homo sapiens, UniProt O95475 114-200, T165G).
T8 sequence: T1 sequence with T52G, I54L

The target in test [9] is T9, SIX6 (Homo sapiens, UniProt O95475 114-200, T139Q).
T9 sequence: T1 sequence with T26Q, I54L

Test [10] has as its target T10, SIX6 (Homo sapiens, UniProt O95475 114-200, T165A).
T10 sequence: T1 sequence with T52A, I54L

Test [11] has as its target T11, SIX6 (Homo sapiens, UniProt O95475 114-200, L167V).
T11 sequence: T1 sequence with I54V

Test [12] addresses T12, SIX6 (Homo sapiens, UniProt O95475 114-200).
T12 sequence: T1 sequence with I54L

Test [13] addresses T13, SIX6 (Homo sapiens, UniProt O95475 114-200, T165I).
T13 sequence: T1 sequence with T52I, I54L

As to GATACCCC, the binding signal is 11.5 upbm affinity estimate (log intensity, higher = more binding, comparable within an allelic series) in test [1]; 10.4 upbm affinity estimate (log intensity, higher = more binding, comparable within an allelic series) in [2]; 11.5 upbm affinity estimate (log intensity, higher = more binding, comparable within an allelic series) in test [3]; 9.41 upbm affinity estimate (log intensity, higher = more binding, comparable within an allelic series) in test [4]; 11 upbm affinity estimate (log intensity, higher = more binding, comparable within an allelic series) in [5]; 11.2 upbm affinity estimate (log intensity, higher = more binding, comparable within an allelic series) in test [6]. Further, the binding signal in test [7] was 10.5 upbm affinity estimate (log intensity, higher = more binding, comparable within an allelic series); in [8] it was 11.6 upbm affinity estimate (log intensity, higher = more binding, comparable within an allelic series); in test [9], 11.4 upbm affinity estimate (log intensity, higher = more binding, comparable within an allelic series); in test [10], 11.3 upbm affinity estimate (log intensity, higher = more binding, comparable within an allelic series); in [11], 11.2 upbm affinity estimate (log intensity, higher = more binding, comparable within an allelic series); in test [12], 11.3 upbm affinity estimate (log intensity, higher = more binding, comparable within an allelic series). Further, the binding signal in [13] is 11.2 upbm affinity estimate (log intensity, higher = more binding, comparable within an allelic series).
With CCATATCA, the binding signal is 11.1 upbm affinity estimate (log intensity, higher = more binding, comparable within an allelic series) in [1]; 10.1 upbm affinity estimate (log intensity, higher = more binding, comparable within an allelic series) in test [2]; 11.1 upbm affinity estimate (log intensity, higher = more binding, comparable within an allelic series) in test [3]; 9.48 upbm affinity estimate (log intensity, higher = more binding, comparable within an allelic series) in test [4]; 10.4 upbm affinity estimate (log intensity, higher = more binding, comparable within an allelic series) in test [5]; 10.8 upbm affinity estimate (log intensity, higher = more binding, comparable within an allelic series) in [6]. The binding signal in [7] was 10.2 upbm affinity estimate (log intensity, higher = more binding, comparable within an allelic series); in test [8], 11.1 upbm affinity estimate (log intensity, higher = more binding, comparable within an allelic series); in [9] it was 11 upbm affinity estimate (log intensity, higher = more binding, comparable within an allelic series); in test [10] it was 11 upbm affinity estimate (log intensity, higher = more binding, comparable within an allelic series); in [11], 10.8 upbm affinity estimate (log intensity, higher = more binding, comparable within an allelic series); in test [12] it was 10.9 upbm affinity estimate (log intensity, higher = more binding, comparable within an allelic series). Also, the binding signal in [13] was 10.8 upbm affinity estimate (log intensity, higher = more binding, comparable within an allelic series).
For CAGCCCCG, the binding signal in test [1] was 8.86 upbm affinity estimate (log intensity, higher = more binding, comparable within an allelic series); in test [2] it was 8.79 upbm affinity estimate (log intensity, higher = more binding, comparable within an allelic series); in test [3] it was 8.86 upbm affinity estimate (log intensity, higher = more binding, comparable within an allelic series); in test [4], 8.88 upbm affinity estimate (log intensity, higher = more binding, comparable within an allelic series); in [5], 8.84 upbm affinity estimate (log intensity, higher = more binding, comparable within an allelic series); in test [6], 8.78 upbm affinity estimate (log intensity, higher = more binding, comparable within an allelic series). Further, the binding signal in test [7] is 8.82 upbm affinity estimate (log intensity, higher = more binding, comparable within an allelic series); in test [8] it was 8.82 upbm affinity estimate (log intensity, higher = more binding, comparable within an allelic series); in test [9], 8.98 upbm affinity estimate (log intensity, higher = more binding, comparable within an allelic series); in [10], 8.8 upbm affinity estimate (log intensity, higher = more binding, comparable within an allelic series); in [11], 8.86 upbm affinity estimate (log intensity, higher = more binding, comparable within an allelic series); in test [12], 8.8 upbm affinity estimate (log intensity, higher = more binding, comparable within an allelic series). For the same sequence, the binding signal in test [13] is 8.81 upbm affinity estimate (log intensity, higher = more binding, comparable within an allelic series).
In the case of CCCCGCAG, the binding signal is 9.03 upbm affinity estimate (log intensity, higher = more binding, comparable within an allelic series) in test [1]; 8.85 upbm affinity estimate (log intensity, higher = more binding, comparable within an allelic series) in test [2]; 9.03 upbm affinity estimate (log intensity, higher = more binding, comparable within an allelic series) in test [3]; 8.95 upbm affinity estimate (log intensity, higher = more binding, comparable within an allelic series) in test [4]; 9 upbm affinity estimate (log intensity, higher = more binding, comparable within an allelic series) in [5]; 8.92 upbm affinity estimate (log intensity, higher = more binding, comparable within an allelic series) in [6]. Moreover, the binding signal in [7] is 8.95 upbm affinity estimate (log intensity, higher = more binding, comparable within an allelic series); in test [8], 9.04 upbm affinity estimate (log intensity, higher = more binding, comparable within an allelic series); in test [9] it was 8.99 upbm affinity estimate (log intensity, higher = more binding, comparable within an allelic series); in test [10] it was 8.96 upbm affinity estimate (log intensity, higher = more binding, comparable within an allelic series); in test [11], 8.93 upbm affinity estimate (log intensity, higher = more binding, comparable within an allelic series); in test [12] it was 8.96 upbm affinity estimate (log intensity, higher = more binding, comparable within an allelic series). For the same sequence, the binding signal in test [13] is 8.97 upbm affinity estimate (log intensity, higher = more binding, comparable within an allelic series).
Turning to CCGGCGCC, the binding signal was 8.8 upbm affinity estimate (log intensity, higher = more binding, comparable within an allelic series) in test [1]; 8.98 upbm affinity estimate (log intensity, higher = more binding, comparable within an allelic series) in test [2]; 8.96 upbm affinity estimate (log intensity, higher = more binding, comparable within an allelic series) in [3]; 9.05 upbm affinity estimate (log intensity, higher = more binding, comparable within an allelic series) in [4]; 9 upbm affinity estimate (log intensity, higher = more binding, comparable within an allelic series) in test [5]; 8.85 upbm affinity estimate (log intensity, higher = more binding, comparable within an allelic series) in [6]. For the same sequence, the binding signal in test [7] was 9.03 upbm affinity estimate (log intensity, higher = more binding, comparable within an allelic series); in [8] it was 8.96 upbm affinity estimate (log intensity, higher = more binding, comparable within an allelic series); in test [9], 8.96 upbm affinity estimate (log intensity, higher = more binding, comparable within an allelic series); in [10], 8.98 upbm affinity estimate (log intensity, higher = more binding, comparable within an allelic series); in test [11], 8.96 upbm affinity estimate (log intensity, higher = more binding, comparable within an allelic series); in test [12], 9.02 upbm affinity estimate (log intensity, higher = more binding, comparable within an allelic series). In addition, in test [13], the binding signal was 8.9 upbm affinity estimate (log intensity, higher = more binding, comparable within an allelic series).
GTATCAGA: the binding signal in [1] was 11.1 upbm affinity estimate (log intensity, higher = more binding, comparable within an allelic series); in test [2], 10.3 upbm affinity estimate (log intensity, higher = more binding, comparable within an allelic series); in test [3], 11.1 upbm affinity estimate (log intensity, higher = more binding, comparable within an allelic series); in [4], 9.63 upbm affinity estimate (log intensity, higher = more binding, comparable within an allelic series); in [5], 10.6 upbm affinity estimate (log intensity, higher = more binding, comparable within an allelic series); in test [6] it was 10.9 upbm affinity estimate (log intensity, higher = more binding, comparable within an allelic series). Besides, the binding signal is 10.2 upbm affinity estimate (log intensity, higher = more binding, comparable within an allelic series) in test [7]; 11.1 upbm affinity estimate (log intensity, higher = more binding, comparable within an allelic series) in test [8]; 11.1 upbm affinity estimate (log intensity, higher = more binding, comparable within an allelic series) in test [9]; 11.1 upbm affinity estimate (log intensity, higher = more binding, comparable within an allelic series) in [10]; 10.9 upbm affinity estimate (log intensity, higher = more binding, comparable within an allelic series) in test [11]; 10.9 upbm affinity estimate (log intensity, higher = more binding, comparable within an allelic series) in test [12]. Further, the binding signal in test [13] was 10.8 upbm affinity estimate (log intensity, higher = more binding, comparable within an allelic series).
